Most compounds without a hit are left out; they make up all but 2.9% or so of the library.
D3 ag: activates the human D3 dopamine receptor; max activation, %; AID 652048; D3R DiscoveRx beta-arrestin cells, luminescence, 90 min; hit rate 0.58% among 410,000; in the data active = max activation above about 30%; also: 0% is about no effect
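Cells at 1500/well, incubated overnight, then treated with pinned compounds (dopamine as control) for 90 min at 37 degrees C. DiscoveRx reagent added for 30 - 60 minutes at room temperature; luminescence read.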
TRPML1 ag: human mucolipin-1 channel agonism | TRPML1-expressing cells, Ca2+ dye fluorescence, FDSS | Q9GZU1 | hit rate 0.12% among 410,000 | activation, % (test concentration not listed); in the data active = activation above about 50%; inconclusive = mostly about 30% to 49%; also: 0% is about no effect
Target sequence (Q9GZU1 whole entry, looked up): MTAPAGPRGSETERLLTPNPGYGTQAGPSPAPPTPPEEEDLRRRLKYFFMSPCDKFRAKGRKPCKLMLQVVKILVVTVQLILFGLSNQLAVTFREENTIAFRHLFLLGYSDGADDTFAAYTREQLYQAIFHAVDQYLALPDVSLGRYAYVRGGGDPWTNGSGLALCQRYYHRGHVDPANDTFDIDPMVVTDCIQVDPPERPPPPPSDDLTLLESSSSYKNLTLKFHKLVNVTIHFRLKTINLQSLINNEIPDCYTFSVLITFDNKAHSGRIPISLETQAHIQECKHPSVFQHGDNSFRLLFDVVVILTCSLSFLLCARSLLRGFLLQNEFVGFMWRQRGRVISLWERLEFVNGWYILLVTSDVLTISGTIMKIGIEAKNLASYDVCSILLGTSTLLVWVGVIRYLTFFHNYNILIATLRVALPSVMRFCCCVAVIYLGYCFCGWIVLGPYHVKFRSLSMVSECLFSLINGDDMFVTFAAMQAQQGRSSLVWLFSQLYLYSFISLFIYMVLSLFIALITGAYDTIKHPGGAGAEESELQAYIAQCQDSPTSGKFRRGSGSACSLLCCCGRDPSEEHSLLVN
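Tetracycline-induced TRPML1-DL cells are seeded and incubated overnight before loading with a no-wash Ca2+ dye and quencher. Agonist activity is taken from the 110 s fluorescence read following compound pin-transfer on an FDSS, before EC80 54-4 challenge.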
D3 antag: antagonists of human D3 dopamine receptor | D3R cells, DiscoveRx beta-arrestin luminescence, antagonist mode; stronger effect = lower value | hit rate 2.5% among 360,000 | P35462 | max response, negative = inhibition, %; in the data active = max response below about -50%; inconclusive = no clear call, values can overlap the other calls; also: % is scaled to controls: 0 for no effect and ±100 for the full control effect
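Cells expressing the human receptor were seeded at 1500 cells/well, incubated overnight at 37 degrees C in 5% CO2, then exposed to library compounds with dopamine controls for 90 minutes at 37 degrees C before luminescent detection.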
TRPML1 inh: inhibitors of human TRPML1 channel; AID 624415; TRPML1-inducible cells, Ca2+ dye fluorescence, FDSS; stronger effect = lower value; inhibition of EC80 agonist-evoked calcium signal; activity change, negative = inhibition, % (no concentration beside the values); hit rate 0.02% among 390,000; in the data active = activity change below about -50%; inconclusive = between about -30% and that limit;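 also: stimulus is agonist 54-4 at its EC80 concentration; % is scaled to controls: 0 for no effect and ±100 for the full control effect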
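Tet-induced TRPML1-DL cells loaded with Ca8 no-wash calcium dye were read kinetically on FDSS. Compound addition was followed by EC80 agonist 54-4 (4 uM final); inhibition was read over 110 s.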
Starred values were filed as active, the others as inactive; ? = inconclusive; nt = not tested or not shown; ! = not confirmed by another sample.

SMILES | D3 ag | TRPML1 ag | D3 antag | TRPML1 inh
C/C=C(/C)C(=O)OC(C)(C)[C@@H]1Cc2c(ccc3ccc(=O)oc23)O1 | -106.4 | 1.4 | -154.4* | 2.4
COc1ccc2nc3n(c(=O)c2c1)-c1ccc(Cl)cc1C(=O)NC3Cc1ccc(O)cc1 (stereo not given) | 44.2* | -0.8 | 4.2 | -4.6
O=[N+]([O-])c1ccc(O/N=[N+](\[O-])N2CCCC2)c([N+](=O)[O-])c1 | nt | 1.2 | nt | 4.6
O=c1[nH]c(CSc2nnc(NCCCN3CCOCC3)s2)nc2cc(Cl)ccc12 | -1.7 | -0.6 | -63.1* | -15.2
CCOC(=O)c1c(C)c(C(=O)NCc2ccco2)c(C)n1C | 1.1 | 0.4 | 9.0 | 18.1
CC(C)CCN1CCC(CN2C(=S)NC[C@@H]2Cc2ccccc2)CC1 | -49.8 | 0.0 | -27.7 | -11.8
CC(C)CNC(=S)NNC(=O)c1csc2ccccc12 | -26.9 | 1.9 | -66.1* | -12.8
COc1ccc(C(=O)/C(=C\c2ccco2)N2C=CC=CC2=C(C#N)C#N)cc1 | -11.5 | 2.0 | -64.6* | 23.1
COc1cc(Cl)c(C)cc1NC(=O)CNC(C)c1ccccc1OC (stereo not given) | -17.0 | 0.8 | -12.4 | -2.7
Cc1ccc(C(C#N)c2ccc3c(C(F)(F)F)cc(C(F)(F)F)nc3n2)cc1 (stereo not given) | 1.4 | 0.5 | ? | -6.9
O=C(c1nnsc1S(=O)(=O)c1ccc(Cl)cc1)N1CCOCC1 | -8.1 | 5.1 | ? | -7.3
O=C(Cn1c(=O)c(CNc2ccccc2)cc2cc3c(cc21)OCCO3)Nc1ccccc1Cl | 7.0 | 4.1 | nt | 8.3
Cc1cc(NC(=O)C2CC=CCC2C(=O)O)no1 (stereo not given) | 2.2 | 0.0 | -53.9* | -5.8
Cc1cccc(CSc2nc3ccncc3n2CC(=O)Nc2cc(C)cc(C)c2)c1 | -11.1 | 0.5 | -54.6* | 24.9
COC(=O)c1[nH]c2ccccc2c1NC(=O)CN1CCN(C(=O)c2ccco2)CC1 | 30.9* | -0.2 | -52.2* | -3.4
Cc1nn(C)c(=S)n1-c1ccc(Cl)cc1 | 0.3 | -0.1 | -51.9* | -4.1
Cc1csc(SCC(=O)NC2CCS(=O)(=O)C2)n1 (stereo not given) | 30.0* | -0.6 | -6.1 | -20.6
O=c1c(CN2CCN(c3ccccn3)CC2)coc2ccccc12 | 8.1 | 0.8 | -21.0 | -16.3
COC(=O)/C(=C\c1c(OC)cc(OC)cc1OC)C(=O)c1ccc2c(c1)OCO2 | 12.7 | 0.7 | -93.5* | 1.8
Cc1cccnc1C(NC(=O)C1CCN(CCCOc2ccc(F)cc2)CC1)c1ccccc1 (stereo not given) | -25.5 | -0.2 | -83.9* | 35.6
O=C(NC(c1ccccc1)c1cnccn1)C1CCN(CCOc2ccc(Cl)cc2Cl)CC1 (stereo not given) | -13.0 | 2.9 | -84.1* | nt
C=C(C)Cn1c2ccc(NC(=O)CCc3cccc(Cl)c3)cc2c(=O)n1C | 45.3* | -0.1 | 7.0 | 2.4
O=C(NCCc1ccccc1)C1CCN(S(=O)(=O)c2cccs2)CC1 | -7.7 | 0.6 | -13.8 | -4.6
Cc1cc(N2CCN(C)CC2)nc2ccc(NC(=O)Nc3ccccc3Cl)cc12 | -27.5 | 1.3 | nt | 5.6
CCN(CC)c1ccc2cc(-c3nc4ccccc4n3C)c(=O)oc2c1 | 4.2 | 60.7* | 9.9 | 13.6
SMILES | D3 ag | TRPML1 ag | D3 antag | TRPML1 inh
Cc1nc2ccc(C(=O)OC(C)C(=O)c3c(C)[nH]c4ccccc34)cc2nc1C (stereo not given) | nt | -0.9 | nt | nt
O=C(/C=C/c1ccc(C(F)(F)F)cc1)OC(C(=O)NC1CC1)c1ccccc1 (stereo not given) | nt | -0.5 | nt | nt
c1ccc(CNc2c(-c3cccc(SC4CCCCC4)c3)nc3ccccn23)cc1 | 43.1* | -0.2 | 89.9 | 29.2
O=C(CCN1CCN(c2ccccc2)CC1)Nc1ccc(Cl)cc1 | 20.9 | -0.3 | -62.2* | -6.7
COCCCNCCCOc1ccc(C)cc1Br | -19.6 | -1.2 | -73.3* | -23.7
COc1ccccc1C(C)NCC(=O)Nc1c(F)cccc1F (stereo not given) | -28.3 | -1.5 | -56.0* | -5.6
COc1ccc(/C=C/CN2CCN(CCc3ccccc3)C(CCO)C2)cc1 (stereo not given) | -10.3 | -0.3 | -19.3 | -3.7
O=C(c1ccccc1)C(c1ccccc1)[n+]1csc2ccccc21 (stereo not given) | nt | -0.4 | nt | nt
O=C(CCCCN1CCCCC1)c1ccccc1 | -19.1 | 1.3 | -27.3 | 8.7
CC1CCN(S(=O)(=O)c2ccc3c(c2)c(=O)c(C(=O)N2CCOCC2)cn3C)CC1 | 1.5 | 0.0 | 4.1 | 14.1
CCCCCCCCCCCCCCCCC(C(=O)O)C(O)(CC(=O)O)C(=O)O (stereo not given) | 39.5* | nt | nt | nt
COc1ccc2ccccc2c1CN1CCN(C(=O)c2ccccc2)CC1 | -16.1 | 0.2 | ? | -0.9
Cc1ccc(C(=O)c2cn(Cc3cccc(C)c3)c3nc(C)ccc3c2=O)cc1 | 9.5 | -0.4 | nt | 1.1
O=C(CNCC1CCCO1)Nc1ccccc1N1CCCCCC1 (stereo not given) | 0.2 | 2.3 | -62.2* | 15.1
COC(=O)c1c(-c2ccc(Cl)cc2)noc1N1CCN(c2cccc(OC)c2)CC1 | 81.8* | -1.0 | nt | 16.0
COc1ccc(CN2CCN(S(=O)(=O)c3ccccc3)CC2)c(OC)c1 | -19.4 | -0.7 | -69.5* | -1.4
COc1cc(C=C2C(=O)c3ccccc3C2=O)ccc1O | 7.6 | 0.5 | -77.2* | -16.1
c1ccc(CNCCCn2cnc3c(OCc4ccccc4)ncnc32)cc1 | -53.6 | 0.1 | -14.5 | 7.8
COCCN1C(=O)c2ccccc2C(C(=O)N2CCN(c3ccccn3)CC2)C1c1ccc(F)cc1 (stereo not given) | -6.2 | 1.5 | -51.3* | 12.1
Cc1cccc(N2C(=O)CSC23C(=O)N(Cc2cccc(C(F)(F)F)c2)c2ccccc23)c1 (stereo not given) | -11.4 | 2.0 | nt | -15.3
COc1ccc(S(=O)(=O)N2CCCCCC2)cc1C(=O)OCC(=O)NC(C)(C)C | 38.6* | 0.4 | 1.6 | 5.9
O=C(CNC(=O)c1cccnc1)c1ccc(F)cc1 | nt | -0.4 | nt | nt
Cc1cc(C)cc(NC(=O)c2cccc(C(=O)Nc3cc(C)cc(C)c3)c2)c1 | 4.4 | 0.6 | nt | 5.8
C[N+](C)(CCOc1ccccc1)Cc1cccs1 | -13.4 | nt | nt | nt
CCNC(=O)C1(C)CCCN1C(=O)c1cnc2ccccc2n1 (stereo not given) | -3.4 | -0.5 | -57.9* | nt
SMILES | D3 ag | TRPML1 ag | D3 antag | TRPML1 inh
CC(I)CCC(C)[n+]1cccc(I)c1 (stereo not given) | nt | -0.4 | nt | nt
Cc1ccc(-n2ncc(C(=O)NCCCN3CCCCC3)c2C2CCN(C(=O)OC(C)(C)C)CC2)cc1 | -4.2 | -0.2 | nt | 11.6
Nc1nonc1-n1nnc(C(=O)N/N=C/C=C/c2ccccc2)c1CSC1=NCCS1 | 5.0 | -0.3 | -50.1* | -10.3
COc1ccccc1N1CCN(Cc2nc(N)nc(Nc3ccccc3)n2)CC1 | -9.5 | 0.0 | -71.1* | 0.8
Clc1ccc(OCCCCN2CCc3ccccc3C2)cc1 | -9.4 | 4.2 | -114.3* | 62.4
Cc1cc(=O)oc2cc(OCCc3ccccc3)ccc12 | -2.3 | 3.8 | -7.6 | 25.3
CCc1ccc2c(c1)c(=O)c(C(=O)c1ccc(C)cc1)cn2CC(=O)Nc1ccc2c(c1)OCCO2 | -1.1 | 1.4 | nt | -8.8
Cc1ccn2c(c1)nc(=O)c1cc(S(=O)(=O)N3CCC(C)CC3)c(Cl)cc12 | -2.1 | 1.9 | nt | -18.5
